Among the data in PubChem BioAssay AID1259313 (Sanford-Burnham Center for Chemical Genomics, 2017) are Tm shift relative to glycine control values, retold here.

Hit rate of the full screen: of about 340,000 compounds, about 8,500 (2.5%) were called active.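 The calls were made as follows: active = melting temperature shift of at least 10% of the positive control shift, at one fixed dose; inactive = the rest.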 What follows is part of a selection rich in actives, with near analogues and random picks from the rest.

The assay has as its system Glutamate receptor ionotropic, NMDA 3A (GRIN3A) ligand-binding domain. Description: NR3A LBD thermal stabilization by compounds – biophysical, differential scanning fluorimetry, uHTS, primary screen (AID 1259313). The conditions noted are these: at 25 µM, active compounds read high, 0% = protein alone, 100% = glycine-bound protein.
As for `Cc1nn(C)cc1N1C(=O)c2cccc3c(N)ccc(c23)C1=O`, the Tm shift relative to glycine control is -0.63% (inactive).

As to `CC(C)CN(Cc1c(O)ccc2c(=O)c(-c3ccccc3)coc12)CC(C)C`, the Tm shift relative to glycine control was -7.19% (inactive).

Regarding `COc1cc(NS(=O)(=O)c2ccc(NC(=S)NC(=O)c3ccc(Br)cc3)cc2)ncn1`, the Tm shift relative to glycine control was -6.1% (inactive).

As for `O=C(Cn1c(-c2cscn2)nc2ccccc21)Nc1ccc(Cl)cc1`, the Tm shift relative to glycine control was -2.29% (inactive).

As for `CCOC(=O)[C@H]1[C@H]2COc3ccc(OC)cc3[C@@H]2N2C(=O)c3ccc(F)cc3NC(=O)[C@@]12C`, the Tm shift relative to glycine control was -0.63% (inactive).

As for `CCCn1c(C)cc(-c2csc(NC(=O)CCc3nc4ccccc4c(=O)[nH]3)n2)c1C`, the Tm shift relative to glycine control is -0.45% (inactive).

Regarding `CCS(=O)(=O)c1ccc(O)c(NC(=O)COc2ccc(Cl)cc2)c1`, the Tm shift relative to glycine control was 1.4% (inactive).

On to `COc1ccc2c(CC(=O)OCC(=O)NC(N)=O)coc2c1`, for which the Tm shift relative to glycine control was -1.31% (inactive).

`CCOC(=O)N1CCN(CC(=O)c2ccc3c(c2)CCN3)CC1`: the Tm shift relative to glycine control was -1.56% (inactive).

For the compound `Cc1oc(-c2ccccc2Cl)[n+]([O-])c1C`, the Tm shift relative to glycine control is 0.65% (inactive).

In the case of `CC1CN(C(=S)Nc2ccc(S(N)(=O)=O)cc2)CC(C)O1` (configuration not stated), the Tm shift relative to glycine control is -1.98% (inactive).

As to `O=C(Nc1ccccc1)Nc1nnc(COc2ccccc2F)s1`, the Tm shift relative to glycine control was 38.9% (active).

For `O=C(CN1CCN(S(=O)(=O)c2ccc(F)cc2)CC1)Nc1ccccc1F`, the Tm shift relative to glycine control is -1.4% (inactive).

With `CSc1ccccc1-c1nnc(-c2ccc(Cl)cc2)o1`, the Tm shift relative to glycine control was 0.54% (inactive).

In the case of `O=C(Nc1nnc(SCc2ccccc2Cl)s1)c1cccc([N+](=O)[O-])c1`, the Tm shift relative to glycine control is -14.6% (inactive).

Regarding `CN1CCN(C(=O)c2ccc(-c3ccc(Br)cc3)o2)CC1`, the Tm shift relative to glycine control was 1.11% (inactive).

For the compound `Cc1cccc(N(CC(=O)N=Nc2c(O)[nH]c3ccccc23)S(C)(=O)=O)c1C`, the Tm shift relative to glycine control was -1.51% (inactive).

Turning to `CCCCc1ccc(NC(=O)CN2C(=O)NC(Cc3ccccc3)C2=O)cc1` (configuration not stated), the Tm shift relative to glycine control was 38.2% (active).

Regarding `CCOc1ccc2[nH]c3nc(SCC(=O)NC4CCCC4)nnc3c2c1`, the Tm shift relative to glycine control was -4.45% (inactive).

Take `CCc1ccc(CNC(=O)C2CCN(c3nnc(C)c4c(C)n(-c5ccc(C)cc5)nc34)CC2)cc1`: the Tm shift relative to glycine control was -2.58% (inactive).

As to `Cc1cccc(C(=O)N2CCN(S(=O)(=O)N3CCCCC3)CC2)c1`, the Tm shift relative to glycine control is 11.1% (active).

Consider `Cc1nc(NC(=O)c2ccc3c(c2)OCCO3)ccc1Br`, for which the Tm shift relative to glycine control is 11.1% (active).

For `Cc1ccc(S(=O)(=O)N(C)c2ccc(OCC(=O)OCc3ccc(C#N)cc3)cc2)cc1`, the Tm shift relative to glycine control is 12.6% (active).

As for `CC(Sc1nc2cc(Cl)ccc2s1)C(=O)Nc1ccc2c(c1)OCO2` (configuration not stated), the Tm shift relative to glycine control was 17.5% (active).

Consider `COc1cc2c(cc1OC)C(c1ccccc1Br)NC(=O)C2` (configuration not stated), for which the Tm shift relative to glycine control is -0.95% (inactive).

On to `CC(C)c1ccc(C=NNc2ccc([N+](=O)[O-])cn2)cc1`, for which the Tm shift relative to glycine control was -2.51% (inactive).

Consider `c1cnc(N2CCN(c3ccc4ccccc4n3)CC2)nc1`, for which the Tm shift relative to glycine control is -1.6% (inactive).

For the compound `O=C(CNC(=O)[C@@H]1Cc2ccccc2CN1)NC1CCCCC1`, the Tm shift relative to glycine control was -12.5% (inactive).

With `Cc1nc(C)c(-c2nnc(-c3cccc(S(=O)(=O)N(C)C)c3)o2)cc1C(=O)NN`, the Tm shift relative to glycine control is 4.67% (inactive).

As for `O=[N+]([O-])c1cc(Br)c(O)c(/C=N/Nc2nc3ccccc3s2)c1`, the Tm shift relative to glycine control was 24.4% (active).

For `COc1ccc(Cc2nnc(N/N=C/c3ccccc3O)[nH]c2=O)cc1OC`, the Tm shift relative to glycine control was -2.87% (inactive).

`CN(C)S(=O)(=O)N1CCC(Oc2cccc(C(=O)NCCCC3CCCC3)c2)CC1`: the Tm shift relative to glycine control was 0.18% (inactive).

Take `O=C(NN=Cc1ccccc1O)C(=O)NN=Cc1ccccc1O`: the Tm shift relative to glycine control is -0.25% (inactive).

On to `COc1ccc(C(CNC(=O)c2cccc(NS(=O)(=O)c3ccc(C)c(F)c3)c2)N2CCCC2)cc1` (configuration not stated), for which the Tm shift relative to glycine control was -1.75% (inactive).

As for `COc1cc(NC(=O)CSC(=S)N2CCCC2)c(OC)cc1Cl`, the Tm shift relative to glycine control is -1.06% (inactive).

Take `Cc1cc(C)c(C)c(S(=O)(=O)N2CCN(C(=O)c3ccc4c(=O)n5c(nc4c3)CCC5)CC2)c1C`: the Tm shift relative to glycine control was -1.83% (inactive).

For the compound `COc1ccccc1S(=O)(=O)c1c(C)cc(C)[nH]c1=O`, the Tm shift relative to glycine control is -0.69% (inactive).

On to `O=C(Cc1coc2ccc3ccccc3c12)NCc1cccs1`, for which the Tm shift relative to glycine control is -3.17% (inactive).

Take `O=S(=O)(NCCCc1ccccc1)c1ccc(Br)cc1`: the Tm shift relative to glycine control is -5.32% (inactive).

As to `CC(N=Cc1nc(-c2ccccc2)oc1O)c1ccccc1` (configuration not stated), the Tm shift relative to glycine control is 1.17% (inactive).

Turning to `CCOC(=O)c1ccc(NC(=O)c2c(N)n(C)c(=O)[nH]c2=O)cc1`, the Tm shift relative to glycine control was 0.72% (inactive).

With `COc1ccc(CCNC(=O)C(=O)NCC2CCNCC2)cc1OC`, the Tm shift relative to glycine control is -0.1% (inactive).

Regarding `COC(=O)c1ccc(NC(=O)Nc2ccc(C)cc2)cc1`, the Tm shift relative to glycine control was 14.4% (active).

On to `O=C(Nc1cccc(Cl)c1)c1cc([N+](=O)[O-])ccc1N1CCN(CCO)CC1`, for which the Tm shift relative to glycine control was 3.77% (inactive).

For `OC(CNCc1ccc(Cl)c(Cl)c1)c1ccccc1` (configuration not stated), the Tm shift relative to glycine control was 2.04% (inactive).

As for `Cc1ccc(C(=O)/C=C/Nc2ccc(S(=O)(=O)Nc3onc(C)c3C)cc2)cc1`, the Tm shift relative to glycine control was -6.78% (inactive).

Take `O=C(CCNC(=O)Cn1ccc2ccccc2c1=O)NCCC1=CCCCC1`: the Tm shift relative to glycine control was -1.72% (inactive).

As to `N#CCC(=O)N/N=C/c1ccc(SCC(=O)Nc2ccccc2)o1`, the Tm shift relative to glycine control was 12.7% (active).

Consider `CC(=O)c1ccc(N2CCN(C(=O)C3CCN(S(=O)(=O)c4ccc5c(c4)CC(C)N5C(=O)C4CC4)CC3)CC2)cc1` (configuration not stated), for which the Tm shift relative to glycine control is 1.27% (inactive).

On to `CCOC(=O)c1sc(-c2cccc([N+](=O)[O-])c2)cc1N`, for which the Tm shift relative to glycine control is 20.4% (active).

On to `Clc1ccc(Nc2nc(-c3cccs3)cs2)nc1`, for which the Tm shift relative to glycine control is 23% (active).

For `CCOC(=O)c1c(-c2ccccc2)oc2cc(Br)c(O)c(C=O)c12`, the Tm shift relative to glycine control is -7.04% (inactive).

`COc1ccc(NS(=O)(=O)c2ccc(C)c(C(=O)NNC(=O)c3csc(N4CCOCC4)n3)c2)cc1`: the Tm shift relative to glycine control was 0.91% (inactive).

Consider `Cc1ccc(OCC(=O)Nc2ccc(NC(=O)c3cccs3)cc2)c(C)c1`, for which the Tm shift relative to glycine control is 0.85% (inactive).

For the compound `Cc1cc(C)n(S(=O)(=O)c2cccc([N+](=O)[O-])c2)n1`, the Tm shift relative to glycine control is -0.54% (inactive).

In the case of `O=C(CSc1c2c(nc3ccc(Cl)cc13)CCCC2)NCc1ccco1`, the Tm shift relative to glycine control is 0.25% (inactive).

As to `CC(C)N1CCC(N2CCN(Cc3cccnc3)CC2CCO)CC1` (configuration not stated), the Tm shift relative to glycine control is -1.29% (inactive).
